Assay outcomes: PubChem BioAssay, PCMD
Compounds with a hit are over-represented: about 0.33% of the library has one in this group of screens.
FXIIa single – blocks human coagulation factor XIIa activity; P00748; purified human FXIIa, AMC substrate fluorescence, 2 h; inhibition, % at 10 µM; hit rate 0.2% among 33,000; AID 701; in the data active means inhibition above about 30%
Target sequence (P00748 20-372 limits assumed): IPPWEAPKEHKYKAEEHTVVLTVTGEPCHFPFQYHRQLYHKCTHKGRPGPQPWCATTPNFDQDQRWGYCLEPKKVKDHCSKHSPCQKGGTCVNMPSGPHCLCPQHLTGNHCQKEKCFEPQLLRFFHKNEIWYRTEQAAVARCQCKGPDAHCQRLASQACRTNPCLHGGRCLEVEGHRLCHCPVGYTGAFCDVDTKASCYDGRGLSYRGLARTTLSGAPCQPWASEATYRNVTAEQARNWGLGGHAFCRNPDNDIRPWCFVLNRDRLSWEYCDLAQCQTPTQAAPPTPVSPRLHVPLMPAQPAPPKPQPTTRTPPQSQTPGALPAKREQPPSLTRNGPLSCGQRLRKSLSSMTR
Target sequence (P00748 373-615 limits assumed): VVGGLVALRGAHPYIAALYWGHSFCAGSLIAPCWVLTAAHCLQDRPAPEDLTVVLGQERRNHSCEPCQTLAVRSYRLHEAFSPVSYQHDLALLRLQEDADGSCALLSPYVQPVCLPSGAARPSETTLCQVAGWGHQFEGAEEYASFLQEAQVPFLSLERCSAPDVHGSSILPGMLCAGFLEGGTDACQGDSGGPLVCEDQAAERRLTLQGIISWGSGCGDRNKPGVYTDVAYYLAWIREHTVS
FXIa inh – blocks human coagulation factor XIa activity; P03951; purified human FXIa, fluorogenic AMC substrate cleavage; inhibition, % at 10 µM; hit rate 0.3% among 33,000; AID 687;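 active means inhibition above 40% in the primary screen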
Hits are given with their value; i = inactive.

SMILES	FXIIa single	FXIa inh
COc1cc(Cl)c(S(=O)(=O)NCc2ccccn2)cc1Cl	i	i
CCC(=C(c1ccc(OC)cc1)c1ccc(OC)cc1)c1cn(CC(O)CN2CCN(C)CC2)c2ccccc12 (stereo unspecified)	i	i
O=C(CCCN1C(=O)c2ccccc2C1=O)NCC1CCCO1 (stereo unspecified)	i	44.1
CCn1nc(CC(=O)Nc2nnc(CC(=O)N3CCCC3)s2)c2ccccc2c1=O	i	65.7
COC(=O)c1ccc(NC(=O)c2ccccc2SC)cc1	i	i
CCNc1nc(NC(C)C)nc(Oc2ccc(/C=N/O)cc2)n1	i	i
CCc1c(O)nc(SCC(=O)NC(C)(C)C)n(-c2ccccc2)c1=O	i	43.2
Cc1ccc(NC(=O)CCn2cccc2)cc1	i	44.4
O=C(O)c1cn(-c2ccccc2)nc1-c1cccnc1	i	i
COc1ccc(-c2nn(C)c(=O)c3ccccc23)cc1NC(=O)Cn1nc(-c2ccccc2)c2ccccc2c1=O	i	i
CC(C)C1Cc2c(sc3[nH]c(=S)n(Cc4ccccc4)c(=O)c23)CO1 (stereo unspecified)	i	i
O=c1nc(-c2ccccc2)c2cc(Cl)ccc2[nH]1	i	103.4
O=C(NCc1ccc2c(c1)OCO2)C1CCCN(S(=O)(=O)c2cccc3nonc23)C1 (stereo unspecified)	i	i
CCOC(=O)c1[nH]c2ccc(Cl)cc2c1-c1ccccc1	i	i
Cc1c(NC(=O)c2cc(C3CC3)on2)c(=O)n(-c2ccccc2)n1C	i	i
CCc1ccc(NC(=O)CSc2nc3cc(C(=O)OC)ccc3c(=O)n2CC2CCCO2)cc1 (stereo unspecified)	i	i
CCCCc1c(O)nc(SCC(=O)NC(C)(C)C)n(-c2ccccc2C)c1=O	i	i
COC(=O)c1sc(NC(=O)CC(C)C)c(C(=O)OC)c1C	i	43.3
COC(=O)c1[nH]c2ccc(Br)cc2c1NC(=O)CN1CCCc2ccccc21	i	44.7
COc1cc(OC)cc(-c2nc3ccccc3c(=O)o2)c1	i	i
O=C(c1ccc(F)cc1)N1CCN(C(=O)c2cccnc2)CC1	i	49.8
CC1Cc2ccccc2N1C(=O)CSc1nnnn1C1CCCC1 (stereo unspecified)	i	i
Cc1c(NC(=O)OC(C)C)sc(=S)n1C	i	i
CCOC(=O)c1[nH]c2ccc(OC)cc2c1NC(=O)CN1CCc2ccccc2C1	i	i
c1cncc(-c2nc(Oc3ccc(-c4nnco4)cc3)c3c4c(sc3n2)CCCC4)c1	i	i
SMILES	FXIIa single	FXIa inh
Cc1ccc(C)c2c1[nH]c1ccc([N+](=O)[O-])cc12	i	i
COc1ccc(S(=O)(=O)N2CCC(C(=O)N3CCc4ccccc4C3)CC2)cc1Cl	i	61.4
Cc1ccc(NC(=O)C2(S(=O)(=O)c3ccc(C)cc3)CC2)cc1	30.1	i
O=C(c1ccccc1)N1CCN(C(=O)c2ccccc2)CC1	i	i
Cc1ccc(S(=O)(=O)NC2(C(=O)O)CCCCC2)cc1	i	i
Cc1ccc(S(=O)(=O)N2CCSC2)cc1C	i	i
C=C(C)c1cccc(C(C)(C)NC(=O)N(Cc2ccccc2)Cc2ccco2)c1	i	i
Cc1ccc(NC(=O)CCn2cccc2)cc1C	i	i
O=C(/C=C/c1ccco1)NC(=S)NNC(=O)c1ccco1	i	i
CCc1ccc(NC(=O)Cn2nc(C(F)(F)F)c3c2CCC3)cc1	i	44.2
COc1ccc(OCC(=O)Nc2cc(-c3nn(C)c(=O)c4ccccc34)ccc2OC)cc1	i	42.0
CCOc1ccccc1CNn1nnnc1N	i	i
CCc1ccccc1NC(=O)Cn1nc(C(F)(F)F)c2c1CCC2	i	i
CC1(c2ccc(Cl)c(Cl)c2)NC(=S)N2C1NC(=S)N2c1ccccc1 (stereo unspecified)	i	i
Cc1ccc(C(=O)ONc2ccc(N=NC(=O)c3ccccc3O)cc2)cc1	i	42.6
CC(C(=O)N1CCc2ccccc21)n1cccc1 (stereo unspecified)	i	i
CCOC(=O)N=S(=O)(Oc1ccc([N+](=O)[O-])cc1)c1ccccc1 (stereo unspecified)	i	43.5
CC1=CC(=O)C(C(C)C)=C/C1=N/OC(=O)c1cccc([N+](=O)[O-])c1	i	i
C=CCOC(=O)C1=C(C)NC(SCC(=O)Nc2ccccc2)=C(C#N)C1c1ccco1 (stereo unspecified)	i	i
Cc1cc(NC(=O)c2cccc(F)c2)ncc1NC(=O)c1ccco1	i	i
CC1=CC(=NOC(=O)c2cccc([N+](=O)[O-])c2)C=C(C)C1=O	51.2	i
Cc1ccc(NS(=O)(=O)c2ccc(OCC(=O)N3CCOCC3)cc2)cc1	i	99.4
O=S(=O)(Nc1cccc2nsnc12)c1ccccc1	i	48.0
Cc1c(NC(=O)c2cc3ccccc3o2)c(=O)n(-c2ccccc2)n1C	i	57.4
Cc1ccc2nc(C3CCN(S(=O)(=O)c4ccc5ccccc5c4)CC3)[nH]c2c1	i	i
SMILES	FXIIa single	FXIa inh
CCNC(=O)Cn1cc(C#N)c2ccccc21	i	i
OCCCn1c(-c2ccccc2)nc(=S)c2c1CCCC2	i	42.9
O=C1c2ccccc2C(=O)N1CC1CCCO1 (stereo unspecified)	i	i
CCOc1ccc2nc(NS(=O)(=O)Cc3ccccc3)sc2c1	i	i
COC(=O)c1sc(NC(=O)CSc2nncs2)c(C(=O)OC)c1C	i	i
CC(OC(=O)C1CCN(S(=O)(=O)c2ccc(Cl)cc2)CC1)C(=O)N1CCc2ccccc21 (stereo unspecified)	i	i
CS(=O)(=O)N(CC(=O)N1CCN(c2ccccc2)CC1)c1ccccc1Cl	i	i
CN(CC(=O)O/N=C(\N)c1ccc([N+](=O)[O-])cc1)S(=O)(=O)c1ccccc1	i	i
CCCCOC1(c2ccccc2)NC(=S)NN=C1c1ccccc1 (stereo unspecified)	i	i
Cc1c(Cl)ccc2c1NC(=O)[C@]21N[C@@H](Cc2ccccc2)[C@H]2C(=O)N(c3ccc(F)cc3)C(=O)[C@H]21	i	i
COC(=O)c1cc(NC(=O)Cc2ccc(OC)cc2)cc(C(=O)OC)c1	i	i
COc1cccc(-c2nc3ccccc3c(=O)o2)c1	30.1	i
CCc1cc2c(SCC(=O)c3ccc(Cl)s3)ncnc2s1	i	i
CCOC(=O)COc1ccc(S(=O)(=O)Nc2ccc(C)cc2)cc1	i	i
CCCC(C)NS(=O)(=O)c1ccc(OC)c(C)c1 (stereo unspecified)	i	i
COc1ccc(OCCSc2ncn[nH]2)cc1	i	42.7
Cc1ccc(C2CC(C(F)F)n3ncc(C(=O)Nc4c(C)nn(Cc5c(F)cccc5Cl)c4C)c3N2)cc1 (stereo unspecified)	i	i
O=C(CSc1ncn[nH]1)NCCOc1ccccc1	i	i
O=S(=O)(Nc1ccc(S(=O)(=O)Nc2cccc3ccccc23)cc1)c1ccccc1	i	i
Cc1cc(NC(=O)C(C)C)ncc1NC(=O)Cc1ccccc1	37.9	i
CCn1nc(CC(=O)Nc2nnc(CC(=O)N3CCOCC3)s2)c2ccccc2c1=O	i	i
COc1ccc(S(=O)(=O)N2CCC(C(=O)NC3CC3)CC2)cc1Cl	i	i
CN(C)CCCn1c(-c2ccccc2)nc(=S)c2c1CCCC2	i	i
Cc1ccc(S(=O)(=O)N=S(CC2CC2(Cl)Cl)CC2CC2(Cl)Cl)cc1 (stereo unspecified)	i	i
O=C(c1cn(-c2ccccc2)nc1-c1ccncc1)n1nnc2ccccc21	88.8	96.3
O=C(NCc1ccccc1)C1CCCN(S(=O)(=O)c2cccc3nonc23)C1 (stereo unspecified)	i	61.1
